This is an account of results in paper PMC6707232.

Targets include COPS3 (UniProt Q9UNS2); COPS7B (UniProt Q9H9Q2); ELOB (UniProt Q15370).
Common to all, as to experiment: cross-linking mass spectrometry
Common to all, as to conditions: not determined

Sequence of UniProt Q9UNS2 (Q9UNS2 whole entry): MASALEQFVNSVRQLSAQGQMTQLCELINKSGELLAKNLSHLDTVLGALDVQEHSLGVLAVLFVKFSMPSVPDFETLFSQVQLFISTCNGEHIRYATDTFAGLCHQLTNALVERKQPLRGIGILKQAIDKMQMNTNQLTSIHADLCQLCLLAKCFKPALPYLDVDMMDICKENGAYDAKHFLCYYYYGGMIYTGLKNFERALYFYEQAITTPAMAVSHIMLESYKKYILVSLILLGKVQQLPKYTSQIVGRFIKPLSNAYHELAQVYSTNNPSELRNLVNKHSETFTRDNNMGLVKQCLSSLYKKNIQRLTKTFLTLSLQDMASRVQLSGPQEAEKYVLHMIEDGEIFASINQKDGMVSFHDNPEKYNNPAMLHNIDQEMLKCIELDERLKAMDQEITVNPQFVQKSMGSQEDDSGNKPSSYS
Sequence of GPS1 (Q13098 whole entry): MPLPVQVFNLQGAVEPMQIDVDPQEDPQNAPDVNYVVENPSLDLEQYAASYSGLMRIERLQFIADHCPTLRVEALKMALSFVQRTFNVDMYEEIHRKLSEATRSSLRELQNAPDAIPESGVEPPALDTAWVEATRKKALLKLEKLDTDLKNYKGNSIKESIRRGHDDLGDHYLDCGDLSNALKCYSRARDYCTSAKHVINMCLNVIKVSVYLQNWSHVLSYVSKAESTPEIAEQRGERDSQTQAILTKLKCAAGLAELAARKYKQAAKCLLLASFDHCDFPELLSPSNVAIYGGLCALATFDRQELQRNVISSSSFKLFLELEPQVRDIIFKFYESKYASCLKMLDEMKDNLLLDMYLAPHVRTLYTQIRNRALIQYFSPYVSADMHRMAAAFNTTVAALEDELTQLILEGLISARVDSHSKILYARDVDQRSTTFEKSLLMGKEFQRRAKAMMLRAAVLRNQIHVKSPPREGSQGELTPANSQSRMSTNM
Sequence of COPS2 (P61201 whole entry): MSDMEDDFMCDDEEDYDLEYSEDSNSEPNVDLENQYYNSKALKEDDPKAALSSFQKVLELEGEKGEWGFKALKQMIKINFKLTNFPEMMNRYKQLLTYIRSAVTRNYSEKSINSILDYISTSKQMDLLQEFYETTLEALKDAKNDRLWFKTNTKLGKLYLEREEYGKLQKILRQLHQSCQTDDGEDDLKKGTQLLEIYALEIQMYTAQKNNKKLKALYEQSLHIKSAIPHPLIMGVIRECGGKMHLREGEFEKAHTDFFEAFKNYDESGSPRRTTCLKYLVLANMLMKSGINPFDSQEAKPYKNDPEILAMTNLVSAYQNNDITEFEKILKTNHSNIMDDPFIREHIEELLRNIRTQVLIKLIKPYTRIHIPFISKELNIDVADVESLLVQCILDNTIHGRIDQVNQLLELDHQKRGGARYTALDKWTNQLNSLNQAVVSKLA
Sequence of UniProt Q15370 (Q15370 whole entry): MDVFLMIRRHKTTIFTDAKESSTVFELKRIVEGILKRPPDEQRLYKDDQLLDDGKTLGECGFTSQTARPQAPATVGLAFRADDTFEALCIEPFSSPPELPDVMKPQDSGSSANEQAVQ
Sequence of UniProt Q9H9Q2 (Q9H9Q2 whole entry): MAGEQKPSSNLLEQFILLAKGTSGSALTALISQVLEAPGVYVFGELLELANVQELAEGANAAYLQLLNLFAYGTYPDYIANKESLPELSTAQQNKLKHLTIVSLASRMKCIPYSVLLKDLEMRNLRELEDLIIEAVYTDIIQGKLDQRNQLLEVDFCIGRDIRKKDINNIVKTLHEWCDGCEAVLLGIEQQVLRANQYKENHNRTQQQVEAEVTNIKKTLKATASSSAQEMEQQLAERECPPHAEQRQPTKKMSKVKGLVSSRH

Take COPS2, P61201: the results for the cross-linked residues entry in the experiment with COPS3 and with COPS7B were “K426 - K243” and “K426 - K199”, respectively.

GPS1, Q13098: the figures for the cross-linked residues entry with COPS3 and with ELOB were “K467 - K406” and “K158 - K19”, respectively.
